Here are results for nine molecules from PubChem BioAssay (EPA / NIEHS).

By AC50 is commonly meant the midpoint of the concentration-response curve, whichever way the signal moves.

“And” between values parts separate entries of the source, which are not always exact repeats. Equal entries are not always repeated. Inconclusive results are not listed. The source holds several records for some structures; these can differ, active in one and inactive in another. The source made the active and inactive calls. The calls were made as follows, unless noted: active = hit-call score of the fitted dose curve at least 0.9, where 1 is the maximum; inactive = score below 0.9.

Test [1] can be described thus: BSK_SAg_PBMCCytotoxicity: PBMC Cytotoxicity Assessment in the BioMAP Diversity Plus: SAg Assay (AID 2283093).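 Also: PBMC viability measured as Alamar Blue reduction fluorescence at 546/580 nm; fitted both ways against DMSO so a hit may be loss or gain of signal.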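 As to AC50: PBMC superantigen activated with SEB plus TSST-1 one hour after compound addition.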 The note with it: primary human HUVEC with PBMC. An outline of the steps: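 Alamar Blue reduction (6 h, 546/580 nm) reports PBMC cytotoxicity after 90 h superantigen activation (SEB, TSST-1; 20 ng/mL final each) with 1 h compound pre-treatment. Gain or loss of signal fitted versus DMSO.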

Read-out in test [2]: Interleukin-8 (IL8), CXCL8 (gene 3576)
As to the kind of experiment: BSK_SAg_IL8: BioMAP Diversity Plus: SAg Assay for Interleukin-8 (IL8) Biomarker Activity (AID 2283094). The note with it: primary human HUVEC with PBMC; actives raise or lower the signal. The method, boiled down:
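HUVEC/PBMC co-culture, 24 h post-dose; IL-8 by ELISA. Gain or loss of signal fitted bidirectionally vs DMSO baseline.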

Test [3] in a line: BSK_SAg_Proliferation: Cell Proliferation Assessment in the BioMAP Diversity Plus: SAg Assay (AID 2283095).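 Also: relative cell number as total protein by SRB absorbance in sub-confluent culture.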 The note with it: primary human HUVEC with PBMC. An outline of the steps: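 HUVEC/PBMC co-culture, 96-well. TCA-fixed (10%), 0.1% SRB stain, A560 at 96 h. Protein content used as viability readout; bidirectional fitting vs DMSO control.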
Test [4] in a line: BSK_SAg_SRB: Viability Assessment in the BioMAP Diversity Plus: SAg Assay (AID 2283096).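 Also: cells read one day after compound addition; hits may be either gain or loss of signal compared with DMSO.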 The note with it: primary human HUVEC with PBMC. An outline of the steps: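 This overt-cytotoxicity endpoint quantifies protein in human endothelial/PBMC co-cultures at 24 h using SRB absorbance (560 nm) after trichloroacetic acid fixation. Values reflect signal change from the DMSO negative control, fitted bidirectionally.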

Read-out in test [5]: Monokine induced gamma interferon (MIG), CXCL9 (gene 4283)
Briefly: BSK_SAg_MIG: BioMAP Diversity Plus: SAg Assay for Monokine induced gamma interferon (MIG) Biomarker Activity (AID 2283092). The note with it: primary human HUVEC with PBMC; actives raise or lower the signal. An outline of the steps: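 ELISA readout of MIG/CXCL9; primary human umbilical vein endothelial cells co-cultured with peripheral blood mononuclear cells; 24 h post-dose; gain/loss fit vs DMSO baseline.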

Test [6] deals with human CYP19A1, CYP19A1 (gene 1588) (UniProt P11511). As to the kind of experiment: NVS_ADME_hCYP19A1: NovaScreen (NVS) CYP450-related Enzyme Activity (ADME) Assay for human CYP19A1 (AID 2283098; active = hit-call score of the fitted dose curve at least 0.9, where 1 is the maximum;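 as to AC50: potency for inhibitors seen as loss of fluorescent enzyme signal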). An outline of the steps: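 Compounds were first screened at 10 uM in duplicate against purified enzyme, with a fluorogenic substrate and fluorescence intensity detection after 0.5 h. Inhibition appears as reduced signal against acetonitrile control.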
Chain of human CYP19A1, CYP19A1 (gene 1588) (P11511 whole entry, looked up): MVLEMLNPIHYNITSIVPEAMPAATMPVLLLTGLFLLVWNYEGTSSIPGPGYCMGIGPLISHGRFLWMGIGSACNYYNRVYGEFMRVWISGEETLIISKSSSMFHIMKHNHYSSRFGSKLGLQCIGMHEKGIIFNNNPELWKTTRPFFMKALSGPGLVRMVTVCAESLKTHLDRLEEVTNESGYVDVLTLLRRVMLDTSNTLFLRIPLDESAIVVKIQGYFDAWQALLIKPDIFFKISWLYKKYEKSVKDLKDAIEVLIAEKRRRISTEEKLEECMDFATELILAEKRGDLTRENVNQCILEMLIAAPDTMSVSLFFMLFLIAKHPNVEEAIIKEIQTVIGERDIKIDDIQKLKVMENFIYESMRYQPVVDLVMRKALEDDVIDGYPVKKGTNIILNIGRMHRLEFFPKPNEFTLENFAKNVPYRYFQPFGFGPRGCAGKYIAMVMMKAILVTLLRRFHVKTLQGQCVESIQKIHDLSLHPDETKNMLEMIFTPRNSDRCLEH

The target of test [7] is human CYP2A6, CYP2A6 (gene 1548) (UniProt P11509). Briefly: NVS_ADME_hCYP2A6: NovaScreen (NVS) CYP450-related Enzyme Activity (ADME) Assay for human CYP2A6 (AID 2283099; active = hit-call score of the fitted dose curve at least 0.9, where 1 is the maximum). The method, boiled down:
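Insect-cell-expressed human CYP2A6 enzyme activity measured by fluorescence intensity 0.5 hour post-dosing. Compounds screened at 10 uM in duplicate, then hits tested singly in concentration series (max 20 uM); acetonitrile baseline.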

In test [8] the target is human CYP1A1, CYP1A1 (gene 1543) (UniProt P04798). As to the kind of experiment: NVS_ADME_hCYP1A1: NovaScreen (NVS) CYP450-related Enzyme Activity (ADME) Assay for human CYP1A1 (AID 2283100; active = hit-call score of the fitted dose curve at least 0.9, where 1 is the maximum). An outline of the steps:
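Read-out: fluorescence intensity from enzymatic turnover of substrate by recombinant CYP1A1, loss of signal indicating inhibition. Incubation 1 h post-dose. Primary single-point 10 uM in duplicate; actives rerun singly with top concentration 20 uM.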

The target of test [9] is Cytochrome P450 2C18 (Homo sapiens) (UniProt P33260). Briefly: NVS_ADME_hCYP2C18: NovaScreen (NVS) CYP450-related Enzyme Activity (ADME) Assay for human CYP2C18 (AID 2283103). The method, boiled down: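 Enzyme activity measured by fluorescence 0.5 h after compound addition, using recombinant CYP2C18 and a specific substrate. Actives from duplicate 10 uM screening were retested in concentration series (top 20 uM); acetonitrile served as negative baseline.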
Chain of Cytochrome P450 2C18 (Homo sapiens) (P33260 whole entry, looked up): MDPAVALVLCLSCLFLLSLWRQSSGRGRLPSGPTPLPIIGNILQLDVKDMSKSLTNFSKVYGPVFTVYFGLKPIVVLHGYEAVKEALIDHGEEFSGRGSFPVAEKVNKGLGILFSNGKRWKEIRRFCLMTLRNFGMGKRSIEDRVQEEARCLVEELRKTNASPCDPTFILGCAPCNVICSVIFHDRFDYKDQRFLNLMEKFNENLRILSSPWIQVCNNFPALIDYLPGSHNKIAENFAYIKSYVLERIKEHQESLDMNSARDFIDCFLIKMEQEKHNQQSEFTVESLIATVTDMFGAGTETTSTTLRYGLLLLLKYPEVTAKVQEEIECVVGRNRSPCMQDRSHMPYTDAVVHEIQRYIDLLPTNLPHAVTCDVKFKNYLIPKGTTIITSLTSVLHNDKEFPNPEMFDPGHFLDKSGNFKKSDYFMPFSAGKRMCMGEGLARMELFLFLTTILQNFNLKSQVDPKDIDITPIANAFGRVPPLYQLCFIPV

The target in test [10] is human CYP2C9, CYP2C9 (gene 1559) (UniProt P11712). As to the kind of experiment: NVS_ADME_hCYP2C9: NovaScreen (NVS) CYP450-related Enzyme Activity (ADME) Assay for human CYP2C9 (AID 2283108; active = hit-call score of the fitted dose curve at least 0.9, where 1 is the maximum). An outline of the steps:
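Cell-free assay of recombinant human CYP2C9 produced in Sf9 cells, with enzyme activity read by fluorescence intensity 0.75 h after compound addition. Loss of signal versus an acetonitrile negative control indicates inhibition. Primary screen used 10 uM in duplicate; actives were retested in concentration series.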

For test [11], the target named is Cytochrome P450 3A4 (Homo sapiens) (UniProt P08684). As to the kind of experiment: NVS_ADME_hCYP3A4: NovaScreen (NVS) CYP450-related Enzyme Activity (ADME) Assay for human CYP3A4 (AID 2283110; active = hit-call score of the fitted dose curve at least 0.9, where 1 is the maximum). An outline of the steps: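 Activity is derived from decreased fluorescence intensity relative to acetonitrile, measured 0.33 hour after dosing insect-cell-expressed CYP3A4 in a cell-free format. Screening used 10 uM in duplicate before concentration-response follow-up.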

Test [12] has as its target rat CYP2A1, Cyp2a1 (gene 24894) (UniProt P11711). Briefly: NVS_ADME_rCYP2A1: NovaScreen (NVS) CYP450-related Enzyme Activity (ADME) Assay for rat CYP2A1 (AID 2283114). The method, boiled down: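 Cell-free fluorescence enzyme-activity read on recombinant rat CYP2A1, taken 0.75 h post-dosing. Compounds were screened in duplicate at 10 uM, then hits tested in concentration series (max 20 uM); inhibition scored relative to acetonitrile baseline.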

For test [13], the target named is rat CYP2A2, Cyp2a2 (gene 24895) (UniProt P15149). Briefly: NVS_ADME_rCYP2A2: NovaScreen (NVS) CYP450-related Enzyme Activity (ADME) Assay for rat CYP2A2 (AID 2283116; active = hit-call score of the fitted dose curve at least 0.9, where 1 is the maximum). An outline of the steps: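 Compounds first tested in duplicate at 10 uM, then in singleton concentration series up to 20 uM when over threshold. Activity of the recombinant enzyme read by fluorescence at 0.2 h, normalised to acetonitrile vehicle.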
Chain of rat CYP2A2, Cyp2a2 (gene 24895) (P15149 whole entry, looked up): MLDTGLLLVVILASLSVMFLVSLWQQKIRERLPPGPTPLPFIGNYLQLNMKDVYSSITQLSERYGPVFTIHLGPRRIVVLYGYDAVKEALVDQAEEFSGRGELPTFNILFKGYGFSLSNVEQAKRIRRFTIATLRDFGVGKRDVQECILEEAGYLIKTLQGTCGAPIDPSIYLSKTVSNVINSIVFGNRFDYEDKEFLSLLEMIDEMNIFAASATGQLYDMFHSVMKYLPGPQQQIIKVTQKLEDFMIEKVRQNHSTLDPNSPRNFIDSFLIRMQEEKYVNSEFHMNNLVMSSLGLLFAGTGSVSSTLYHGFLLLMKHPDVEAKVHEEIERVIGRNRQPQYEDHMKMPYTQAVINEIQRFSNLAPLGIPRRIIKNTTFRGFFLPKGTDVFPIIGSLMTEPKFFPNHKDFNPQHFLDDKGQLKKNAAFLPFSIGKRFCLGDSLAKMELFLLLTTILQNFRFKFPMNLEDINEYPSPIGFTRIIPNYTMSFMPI

Test [14] deals with human CYP2B6, CYP2B6 (gene 1555) (UniProt P20813). As to the kind of experiment: NVS_ADME_hCYP2B6: NovaScreen (NVS) CYP450-related Enzyme Activity (ADME) Assay for human CYP2B6 (AID 2283101; active = hit-call score of the fitted dose curve at least 0.9, where 1 is the maximum). The method, boiled down: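 Fluorescence-based enzyme activity of recombinant human CYP2B6, measured 1 h post-dose against acetonitrile vehicle baseline. Screened at a single concentration of 10 uM in duplicate before concentration-response follow-up.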
Chain of human CYP2B6, CYP2B6 (gene 1555) (P20813 whole entry, looked up): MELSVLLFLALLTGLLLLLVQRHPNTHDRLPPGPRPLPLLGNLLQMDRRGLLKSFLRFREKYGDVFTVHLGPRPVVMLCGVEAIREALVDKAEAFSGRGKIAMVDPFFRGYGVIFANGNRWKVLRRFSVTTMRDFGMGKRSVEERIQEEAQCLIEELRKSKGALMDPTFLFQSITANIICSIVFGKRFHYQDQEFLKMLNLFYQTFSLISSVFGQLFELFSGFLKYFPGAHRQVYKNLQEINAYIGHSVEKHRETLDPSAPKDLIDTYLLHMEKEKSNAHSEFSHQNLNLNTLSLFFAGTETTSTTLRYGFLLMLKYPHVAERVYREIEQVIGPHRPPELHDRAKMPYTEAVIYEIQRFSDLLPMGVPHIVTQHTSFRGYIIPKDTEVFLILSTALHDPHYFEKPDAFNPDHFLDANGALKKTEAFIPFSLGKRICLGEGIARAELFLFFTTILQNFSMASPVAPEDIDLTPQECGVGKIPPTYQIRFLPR

For test [15], the target named is human CYP1A2, CYP1A2 (gene 1544) (UniProt P05177). As to the kind of experiment: NVS_ADME_hCYP1A2: NovaScreen (NVS) CYP450-related Enzyme Activity (ADME) Assay for human CYP1A2 (AID 2283102; active = hit-call score of the fitted dose curve at least 0.9, where 1 is the maximum;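 also: potency for inhibition since loss of fluorescence marks reduced CYP1A2 activity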). The method, boiled down:
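Fluorescence-intensity enzyme activity read-out, taken 0.5 h post-dosing, using insect-cell-derived recombinant CYP1A2 and specific fluorescent substrate. Acetonitrile served as negative control/baseline. Single-concentration duplicate screen at 10 uM, then concentration-response follow-up.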

Test [16] concerns the target human CYP2C8, CYP2C8 (gene 1558) (UniProt P10632). As to the kind of experiment: NVS_ADME_hCYP2C8: NovaScreen (NVS) CYP450-related Enzyme Activity (ADME) Assay for human CYP2C8 (AID 2283104). An outline of the steps:
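Fluorescence readout of substrate turnover by recombinant CYP2C8 after 0.5 h, baseline acetonitrile. Single-concentration duplicate screen at 10 uM preceded singleton concentration series (max 20 uM) for compounds passing the inhibition threshold.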

Test [17] deals with human CYP2J2, CYP2J2 (gene 1573) (UniProt P51589). As to the kind of experiment: NVS_ADME_hCYP2J2: NovaScreen (NVS) CYP450-related Enzyme Activity (ADME) Assay for human CYP2J2 (AID 2283106; active = hit-call score of the fitted dose curve at least 0.9, where 1 is the maximum). An outline of the steps: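 Chemicals were first tested at 10 uM in duplicate, and hits meeting criteria such as 30% inhibition were run in singleton concentration series with a 20 uM top concentration. Enzyme activity of recombinant CYP2J2 was measured by fluorescence after 1 h, relative to acetonitrile.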
Chain of human CYP2J2, CYP2J2 (gene 1573) (P51589 whole entry, looked up): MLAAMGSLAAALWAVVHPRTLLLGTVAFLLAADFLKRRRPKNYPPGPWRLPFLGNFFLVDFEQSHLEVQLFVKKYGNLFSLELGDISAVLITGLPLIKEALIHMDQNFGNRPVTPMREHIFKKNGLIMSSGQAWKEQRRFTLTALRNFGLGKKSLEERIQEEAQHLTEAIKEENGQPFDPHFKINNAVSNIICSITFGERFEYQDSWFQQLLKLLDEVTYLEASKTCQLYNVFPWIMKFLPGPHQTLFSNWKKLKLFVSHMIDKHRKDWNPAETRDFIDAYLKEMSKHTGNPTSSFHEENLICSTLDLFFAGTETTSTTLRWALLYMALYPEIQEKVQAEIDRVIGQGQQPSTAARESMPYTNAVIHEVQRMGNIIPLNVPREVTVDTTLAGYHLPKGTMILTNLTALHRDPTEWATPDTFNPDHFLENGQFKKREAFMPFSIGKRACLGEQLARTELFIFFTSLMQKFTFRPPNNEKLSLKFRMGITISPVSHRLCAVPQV

In test [18] the target is human CYP2D6, CYP2D6 (gene 1565) (UniProt P10635). Briefly: NVS_ADME_hCYP2D6: NovaScreen (NVS) CYP450-related Enzyme Activity (ADME) Assay for human CYP2D6 (AID 2283107; active = hit-call score of the fitted dose curve at least 0.9, where 1 is the maximum). The method, boiled down:
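Fluorescence intensity read 1 h post-dosing; insect-cell-expressed recombinant protein with fluorogenic substrate, no cells. Activity is scored as signal loss relative to acetonitrile baseline, first at a single 10 uM concentration in duplicate, then as concentration series for confirmed actives.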

In test [19] the target is rat CYP1A2, Cyp1a2 (gene 24297) (UniProt P04799). As to the kind of experiment: NVS_ADME_rCYP1A2: NovaScreen (NVS) CYP450-related Enzyme Activity (ADME) Assay for rat CYP1A2 (AID 2283115; active = hit-call score of the fitted dose curve at least 0.9, where 1 is the maximum). The method, boiled down:
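Primary testing ran in duplicate at 10 uM, with actives re-tested across concentration series. Fluorescence intensity from substrate turnover by recombinant protein, measured 1 hour post-dosing, with signal loss scored against acetonitrile vehicle.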

Chain of human CYP2C9, CYP2C9 (gene 1559) (P11712 whole entry, looked up): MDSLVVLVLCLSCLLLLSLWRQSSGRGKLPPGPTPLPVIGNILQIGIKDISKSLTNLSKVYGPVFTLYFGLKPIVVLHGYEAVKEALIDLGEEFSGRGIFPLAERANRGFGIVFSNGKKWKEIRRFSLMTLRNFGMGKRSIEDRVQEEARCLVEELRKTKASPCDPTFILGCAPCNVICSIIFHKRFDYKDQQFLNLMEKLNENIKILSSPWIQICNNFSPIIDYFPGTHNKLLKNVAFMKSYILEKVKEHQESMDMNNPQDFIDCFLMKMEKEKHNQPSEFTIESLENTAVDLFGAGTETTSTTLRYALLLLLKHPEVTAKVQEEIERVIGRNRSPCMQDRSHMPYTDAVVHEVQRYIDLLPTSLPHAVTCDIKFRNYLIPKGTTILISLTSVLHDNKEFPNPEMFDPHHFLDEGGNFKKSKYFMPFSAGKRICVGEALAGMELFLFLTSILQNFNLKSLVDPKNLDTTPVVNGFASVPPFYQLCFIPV
Chain of human CYP1A1, CYP1A1 (gene 1543) (P04798 whole entry, looked up): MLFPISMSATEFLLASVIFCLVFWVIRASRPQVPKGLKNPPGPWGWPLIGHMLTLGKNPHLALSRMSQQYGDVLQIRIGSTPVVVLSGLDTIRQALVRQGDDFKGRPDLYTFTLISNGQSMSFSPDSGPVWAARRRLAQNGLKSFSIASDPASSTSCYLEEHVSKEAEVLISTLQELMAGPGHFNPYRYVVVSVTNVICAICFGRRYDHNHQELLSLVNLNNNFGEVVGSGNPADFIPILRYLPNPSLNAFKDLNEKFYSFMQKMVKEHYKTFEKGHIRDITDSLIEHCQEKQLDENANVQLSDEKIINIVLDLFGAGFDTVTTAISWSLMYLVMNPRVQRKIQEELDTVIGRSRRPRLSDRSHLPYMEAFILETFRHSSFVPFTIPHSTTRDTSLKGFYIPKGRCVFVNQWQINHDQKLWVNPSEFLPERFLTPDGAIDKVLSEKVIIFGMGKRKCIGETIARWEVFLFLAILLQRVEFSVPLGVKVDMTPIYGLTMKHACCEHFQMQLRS
Chain of rat CYP2A1, Cyp2a1 (gene 24894) (P11711 whole entry, looked up): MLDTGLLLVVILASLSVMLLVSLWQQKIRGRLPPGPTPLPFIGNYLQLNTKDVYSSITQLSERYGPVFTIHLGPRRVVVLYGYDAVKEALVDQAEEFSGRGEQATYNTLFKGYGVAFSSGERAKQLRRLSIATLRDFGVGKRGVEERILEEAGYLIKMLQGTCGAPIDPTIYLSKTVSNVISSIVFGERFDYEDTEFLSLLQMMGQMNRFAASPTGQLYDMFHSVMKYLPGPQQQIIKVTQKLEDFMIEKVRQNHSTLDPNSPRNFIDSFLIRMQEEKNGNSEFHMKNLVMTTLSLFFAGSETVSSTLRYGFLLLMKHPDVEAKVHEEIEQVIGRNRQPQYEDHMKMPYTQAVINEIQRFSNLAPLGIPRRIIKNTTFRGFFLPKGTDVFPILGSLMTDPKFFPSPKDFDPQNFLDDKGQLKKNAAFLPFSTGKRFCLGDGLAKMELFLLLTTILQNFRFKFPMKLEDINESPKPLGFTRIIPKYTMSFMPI
Chain of human CYP1A2, CYP1A2 (gene 1544) (P05177 whole entry, looked up): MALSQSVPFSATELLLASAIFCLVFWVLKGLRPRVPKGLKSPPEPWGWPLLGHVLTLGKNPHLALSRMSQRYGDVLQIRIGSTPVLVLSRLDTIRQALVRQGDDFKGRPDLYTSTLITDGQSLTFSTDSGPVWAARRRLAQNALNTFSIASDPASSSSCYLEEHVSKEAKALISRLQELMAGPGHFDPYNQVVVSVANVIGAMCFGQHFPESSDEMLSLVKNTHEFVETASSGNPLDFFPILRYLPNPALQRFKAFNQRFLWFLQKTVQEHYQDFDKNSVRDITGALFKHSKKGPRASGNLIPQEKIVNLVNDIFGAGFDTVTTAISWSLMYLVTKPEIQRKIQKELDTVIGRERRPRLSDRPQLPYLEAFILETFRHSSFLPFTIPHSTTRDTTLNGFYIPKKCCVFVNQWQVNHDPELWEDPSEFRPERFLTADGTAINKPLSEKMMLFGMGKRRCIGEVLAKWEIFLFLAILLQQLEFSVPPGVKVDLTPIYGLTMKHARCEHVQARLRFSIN
Chain of human CYP2C8, CYP2C8 (gene 1558) (P10632 whole entry, looked up): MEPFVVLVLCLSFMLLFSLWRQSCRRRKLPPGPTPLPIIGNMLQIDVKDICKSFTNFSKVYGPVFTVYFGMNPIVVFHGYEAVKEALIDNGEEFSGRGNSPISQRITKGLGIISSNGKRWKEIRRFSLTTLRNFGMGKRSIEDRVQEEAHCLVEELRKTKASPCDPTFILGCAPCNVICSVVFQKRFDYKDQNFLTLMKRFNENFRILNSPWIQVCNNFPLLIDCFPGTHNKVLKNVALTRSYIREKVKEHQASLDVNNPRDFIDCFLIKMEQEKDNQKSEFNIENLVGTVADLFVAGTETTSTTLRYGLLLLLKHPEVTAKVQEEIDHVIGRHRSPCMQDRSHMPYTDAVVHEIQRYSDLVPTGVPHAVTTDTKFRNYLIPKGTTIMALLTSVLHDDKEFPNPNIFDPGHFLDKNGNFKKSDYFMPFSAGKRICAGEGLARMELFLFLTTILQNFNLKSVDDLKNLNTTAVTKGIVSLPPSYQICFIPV

For `COC(=O)c1ccccc1S(=O)(=O)NC(=O)N(C)c1nc(C)nc(OC)n1`, the outcome in test [1], in [2], in test [3] and in test [4] was inactive.
With `CCN(CC)C(=O)SCc1ccc(Cl)cc1`, the outcome in test [1], in [2], in test [3] and in test [4] was inactive.
`CC(C)(C)C(O)C(Oc1ccc(Cl)cc1)n1cncn1` (stereo not given): the result in test [5], in test [1], in test [2], in test [4], in test [7] and in [8] was inactive. The outcome in test [10] and in test [11] was inactive. Further, the AC50 in [1] is 3.38 µM (active); in [2], 10.6 µM (active); in test [6] it was 7.34 µM (active) and 2.41 µM (active); in test [8] it was 7.11 µM (active); in [9], 7.93 µM (active); in test [10], 5.02 µM (active) and 7.84 µM (active). Also, the AC50 in [12] was 3.66 µM (active); in [13], 0.32 µM (active).
On to `CCc1ccc(C(=O)NN(C(=O)c2cc(C)cc(C)c2)C(C)(C)C)cc1`, for which the result in test [5], in test [1] and in test [4] was inactive. For the same molecule, in test [2], the AC50 is 11.3 µM (active).
In the case of `CCCN(CCC)c1c([N+](=O)[O-])cc(C(F)(F)F)cc1[N+](=O)[O-]`, the AC50 in test [1] is 15 µM (active); in [2], 24.9 µM (active); in test [3], 24.4 µM (active); in [4] it was 20 µM (active). In test [6], the result was inactive.
`CNC(=O)Oc1cccc(N=CN(C)C)c1`: the result in test [1], in [2] and in [4] was inactive.
In the case of `COc1cc(OC)nc(NC(=O)NS(=O)(=O)c2cc(NC=O)ccc2C(=O)N(C)C)n1`, the outcome in test [1], in [2] and in test [4] was inactive.
Consider `Cc1cc(C)nc(NC(=O)NS(=O)(=O)c2ccccc2C(=O)OC2COC2)n1`, for which the outcome in test [5], in test [1], in test [2], in test [3] and in test [4] was inactive.
On to `CCCN(CCOc1c(Cl)cc(Cl)cc1Cl)C(=O)n1ccnc1`, for which the AC50 in [5] is 32.5 µM (active); in test [1], 20 µM (active); in test [2] it was 15.5 µM (active); in test [6] it was 784 nM (active); in [8], 0.453 µM (active); in test [14], 0.124 µM (active). Moreover, the AC50 in test [15] is 0.616 µM (active); in test [9], 0.588 µM (active); in [16], 1.85 µM (active); in test [17], 0.094 µM (active); in [18], 2.18 µM (active); in [10], 578 nM (active). Further, the AC50 in test [12] was 0.512 µM (active); in test [13], 0.00934 µM (active). The result in test [4] and in [19] was inactive.
